# Screening results from PubChem.
# PTAP-TSG101 blk = TSG101-PTAP interaction inhibition, HIV-1 budding; 44,000 tested, under 10 active; AID 1347069; Fluorescence polarization, FITC-PTAP peptide/Tsg101, 20 min; Potency, µM (series often up to 115 µM), hits mostly inhibitors; also: potency is read from the fitted curve at half-maximal effect; 0% is about no effect
#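 The Tsg101 binding domain, at 10 uM final, is mixed with compound and a FITC peptide bearing the PTAP motif (50 nM final). After 20 min at r.t., polarization is measured; actives defined by CRC class, efficacy cut-off 60% inhibition.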
# HTT-AS act = HTT-AS promoter activation. HEK293 HTT-AS promoter firefly luciferase reporter, 24 h; response scale: percent change from vehicle, -100% = no light. Potency, µM (highest dose often 57.5 µM), inactives show at the highest dose activity change, positive = activation, actives largely listed as activators. hit rate 0.24% among 48,000; also: potency is read from the fitted curve at half-maximal effect; nearly all actives have a fitted effect of over 55% in size
#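 Luminescence was read after Dual-Glo reagent and a 10 min room-temperature incubation. Values were normalized to vehicle (0% activity) and zero RLU (-100% activity). Reporter HEK293 cells had been exposed to compounds (up to 57.5 uM final) for 24 h.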
# OvCa metastasis = ovarian cancer metastasis inhibition, 3D TME model | Potency, µM (top dose mostly 45.8 µM), for the others: top-dose activity change, negative = inhibition, actives largely listed as inhibitors | hit rate 0.1% among 46,000 | SKOV3ip1-GFP adhesion/invasion on 3D omental model, fluorescence;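 also: potency is read from the fitted curve at half-maximal effect; plate controls were DMSO wells for no effect and tomatine positive control wells for full effect; nearly all actives have a fitted effect of over 65% in size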
#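 Primary human omental fibroblast/mesothelial 3D culture pre-formed 48 h. SKOV3ip1-GFP cells added with compounds (0.36-46 umol/L), incubated 2 h RT/16 h 37 C, fixed; GFP cells quantified at 488/509 nm.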
# HTT promoter inh = inhibits huntingtin promoter activity; HEK293 HTT promoter firefly luciferase reporter, 24 h; Potency, µM (series often up to 57.5 µM), for the others: top-dose activity change, negative = inhibition, usual class: inhibitors; hit rate 0.93% among 48,000; AID 1508623; also: potency is read from the fitted curve at half-maximal effect; nearly all actives have a fitted effect of over 50% in size
#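 Luminescence was read after Dual-Glo reagent and a 10 min room-temperature incubation. Values were normalized to vehicle (0% activity) and zero RLU (-100% activity). Reporter HEK293 cells had been exposed to compounds (up to 57.5 uM final) for 24 h.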
# NTMT1 inhibitor = inhibitors of human N-terminal methyltransferase NTMT1. Q9BV86. NTMT1 MTase-Glo SAH luminescence, purified enzyme. Potency, µM (titrated, usually from 114 µM), without a hit: at the highest dose activity change, negative = inhibition, most hits filed as inhibitors. hit rate 2.5% among 59,000. AID 1645870;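 also: potency is read from the fitted curve at half-maximal effect; plate controls were DMSO vehicle for no effect and no enzyme for full effect; nearly all actives have a fitted effect of over 65% in size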
# GALK inhibitor = inhibits human galactokinase; Potency, µM (series often up to 57.5 µM), without a hit: at the top dose activity, negative = inhibition, usual class: inhibitors; P51570; recombinant GALK, Kinase-Glo ATP luminescence, 1 h; 44,000 tested, under 10 active;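 also: plate controls were full GALK reaction for no effect and reaction lacking GALK for full effect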
# Target sequence (P51570 whole entry, looked up): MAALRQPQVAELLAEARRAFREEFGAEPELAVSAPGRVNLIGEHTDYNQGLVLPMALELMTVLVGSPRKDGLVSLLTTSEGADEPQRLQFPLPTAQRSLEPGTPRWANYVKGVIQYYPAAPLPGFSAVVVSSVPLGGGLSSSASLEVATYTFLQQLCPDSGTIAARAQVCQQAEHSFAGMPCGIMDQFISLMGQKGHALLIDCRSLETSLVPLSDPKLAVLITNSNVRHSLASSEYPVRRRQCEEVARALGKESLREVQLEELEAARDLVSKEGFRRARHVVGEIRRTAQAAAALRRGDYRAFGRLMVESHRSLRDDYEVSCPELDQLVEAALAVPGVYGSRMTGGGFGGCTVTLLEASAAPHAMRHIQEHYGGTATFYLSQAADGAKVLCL
#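 5 nM GALK; 35 uM ATP; 100 uM D-galactose; 20 mM HEPES pH 8.0, 5 mM MgCl2, 60 mM NaCl, 1 mM DTT, 0.01% BSA; 1 h RT; Kinase-Glo Plus luminescence.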
# Starred values were filed as active, the others as inactive; i = inactive; u = inconclusive; x = no result shown; ! = not confirmed by another sample; [ ] = remark or other dose. Compounds with a hit are over-represented: about 2.5% of the library has one in this group of screens. Calls follow the shape of the dose curve; as a rule, active = well fitted curve in the direction sought with a large enough effect; inconclusive = small, poorly fitted or top-dose-only effect, or another doubt; inactive = no such curve, though single readings can be large; an effect the other way counts as inactive or inconclusive.
SMILES,PTAP-TSG101 blk,HTT-AS act,OvCa metastasis,HTT promoter inh,NTMT1 inhibitor,GALK inhibitor
C=CC(=O)Nc1cc2c(Nc3ccc(F)c(Cl)c3)ncnc2cc1C#CC(C)(C)N1CCN(C)CC1,x,-16%,u,-3%,u,x
COc1cccc(-c2nc3cc(NC(=O)c4ccc(C)c([N+](=O)[O-])c4)ccc3o2)c1,x,x,x,x,79µM*,x
Cc1ccc(-n2ncc3c(Nc4cccc(Cl)c4)ncnc32)c(C)c1,i,-2%,10µM*,-14%,-3%,1%
CC(C)c1ccc(NC(=O)c2ccc3c(c2)CCN3S(=O)(=O)c2ccccc2)cc1,i,-15%,i,-27%,19%,0%
COc1cc2ccccc2cc1C(=O)Nc1ccc2oc(-c3cccc(Cl)c3Cl)nc2c1,i,3%,-2%,9%,79µM*,0%
Cc1cccc(-c2noc(-c3ccc(N4CCCC4)c([N+](=O)[O-])c3)n2)c1,i,-68%,1%,u,u,2%
COc1cc2c(Nc3ccc(NC(=O)c4ccccc4)cc3)ncnc2cc1OCCCN1CCOCC1,x,-16%,-5%,5%,-9%,x
C[n+]1cc(NC(=O)c2cccc(C(=O)Nc3cc4ccccc4[n+](C)c3)n2)cc2ccccc21,x,x,x,x,50µM*,x
CNCc1ccc(C)c(NC(=O)c2ccc(Nc3nc(-c4ccccc4)c4ccccc4n3)cc2)c1,x,x,x,x,35µM*,x
CC(C)=CC[C@@H](O)C1=CC(=O)c2c(O)ccc(O)c2C1=O,x,-68%,8%,u,50µM*!,x
O=C(NO)c1cnc(N2C[C@H]3C[C@@H]2CN3c2cc(C(F)(F)F)ccn2)nc1,x,x,x,x,1%,x
COc1ccc(NS(=O)(=O)c2ccc3c(c2)CC(C)N3C(=O)C2CCC2)cc1OC (configuration not stated),i,-50%,i,1.8µM*,7%,-2%
CC1CCC2(C(=O)OC3OC(COC4OC(CO)C(O)C(O)C4O)C(O)C(O)C3O)CCC3(C)C(=CCC4C5(C)CCC(O)C(C)(C(=O)O)C5CCC43C)C2C1(C)O (configuration not stated),x,x,x,x,4%[12.6 µM],x
Cc1ccc(Cn2c(=O)n(CCCCC(=O)NCc3ccccc3Cl)c(=O)c3ccccc32)cc1,i,-48%,35%,u,12%,1%
CCCCC1CCC(CCCC(C)CCC(=O)O)CC1 (configuration not stated),i,-14%,8%,-27%,45µM*,8%
CCOC(=O)c1ccc(-c2ccc(/C=C(\C#N)C(=O)Nc3cccc(C)c3)o2)cc1,i,5%,i,4%,-3%,0%
O=c1c(-c2ccc(O)cc2)coc2cc(O)cc(O)c12,x,u,19%,14%,71µM*!,x
Cc1ccc(NS(=O)(=O)c2cc3c(cc2NCC(C)(C)O)NC(=O)CC3)cc1C,x,x,x,x,-8%,x
O=c1c2ccc([N+](=O)[O-])cc2nc2sc(Nc3ccc4c(c3)CCC4)nn12,x,x,x,x,9%,x
O=C(NCCc1ccc2c(c1)OCO2)c1cc2sccc2n1Cc1ccccc1,x,x,x,x,10%,x
CC(=O)c1cccc(Nc2nc(-c3ccccc3Cl)nc3ccccc23)c1,i,-44%,i,-31%,11%,-3%
C[C@@]1(c2ncncc2F)NC(=O)c2cc(-c3cn[nH]c3)ccc21,x,x,x,x,0%,x
CC(=O)O[C@H]1CC[C@@]2(CI)C(=CC[C@@H]3[C@@H]2CC[C@]2(C)[C@@H]([C@H](C)CCCC(C)C)CC[C@@H]32)C1,x,x,x,x,-3%[12.6 µM],x
Cc1nc2nc(-c3ccc(Cl)cc3Cl)nn2c(C)c1CCC(=O)Nc1ccc(F)cc1,i,-80%,i,7.9µM*,4%,-2%
CCc1nnc(NC(=O)c2nc(S(=O)(=O)Cc3cccc(C)c3)ncc2Cl)s1,i,-86%,13µM*,u,-2%,2%
